Inconclusive results are not listed. A number with no mark means an inactive call. The source made the active and inactive calls. The call rests on the fitted dose curve; in most records, active means well fitted cell-killing curve with a large enough effect; inconclusive means small, poorly fitted or top-dose-only effect, or effect the other way; inactive means no such curve, though single readings can be large or run the other way.
Potency means the concentration at half of the fitted maximal effect.

The experiment in a line: Quantitative High-Throughput drug screen in 47 multiple myeloma cell lines against the NCATS MIPE library collection: AMO1_DSMZ cell viability assay (AID 1918927; further: nearly all actives have a fitted effect of over 30% in size). The settings on record: AMO1 myeloma cells viability, CellTiter-Glo ATP luminescence, 48 h; series mostly up to 45.8 µM; viability, % of DMSO: at the top concentration. The source says:
PI: Beverly A. Mock Ph.D.
Laboratory of Cancer Biology and Genetics,
Center for Cancer Research, National Cancer Institute,
National Institute of Health, Bethesda, Maryland
Drug resistance and disease progression are common in multiple myeloma (MM) patients, underscoring the need for new therapeutic combinations. […] We hypothesized that effective combinations would reduce MYC expression and enhance p16 activity. […] These preclinical data identify potentially useful drug combinations for evaluation in drug-resistant MM and reveal potential mechanisms of combined drug sensitivity.
Described herein is the primary MIPE qHTS used to cherrypick compounds. Validated compounds were then further tested for potential synergistic activiy.
[1] Peat TJ, Gaikwad SM, Dubois W, Gyabaah-Kessie N, Zhang S, Gorjifard S, Phyo Z, Andres M, Hughitt VK, Simpson RM, Miller MA, Girvin AT, Taylor A, Williams D, D'Antonio N, Zhang Y, Rajagopalan A, Flietner E, Wilson K, Zhang X, Shinn P, Klumpp-Thomas C, McKnight C, Itkin Z, Chen L, Kazandijian D, Zhang J, Michalowski AM, Simmons JK, Keats J, Thomas CJ, Mock BA. Drug combinations identified by high-throughput screening promote cell cycle transition and upregulate Smad pathways in myeloma. Cancer Lett. 2023 Aug 1;568:216284. doi: 10.1016/j.canlet.2023.216284. Epub 2023 Jun 24. PMID: 37356470; PMCID: PMC10408729.
SEQUENCE No. (e.g., 1, 2, 3, etc.); […] (e.g., Cells, Incubation, Reagent, etc.); VALUE and DESCRIPTION.
1; Cells; 5 uL; white, solid bottom 1536-well Greiner assay plate.
2; Compounds; 23 nL; Kalypsis pin tool (Wako USA) equipped with a 1536-well pin head to transfer to the assay plates.
3; Incubation; 48 hours; 37C incubation.
4; Reagent;5uL; CellTiter Glo (Promega).
5; Detector; 425V; Luminescence; Viewlux PerkinElmer.
NOTES (numbers refer to Sequence numbers above)
1. The cell-based screening methods employed in this study were like those previously published. Briefly, the corresponding myeloma cell lines were screened in 1,536-well plates with 500 cells, 5-uL per well for inhibition of cell viability (assessed by measuring ATP levels with CellTiterGlo).
2. NCATS MIPE 4.0 library of approved and investigational drugs were added using the Kalypsis pin tool. Wells treated with DMSO only for 100% viability and media only wells for 0% viability were used as controls.
3. The assay plates were covered and incubated for 48 hours in a 37C, 5% CO2 incubator with controlled humidity.
4. After 48 hours, CellTilter-GloTM luminescent substrate mix (Promega) reagent was added to the assay plate and plates we incubated for 5 min at room temperature.
5. Signal was measured as median relative luminescence units on a ViewLux (PerkinElmer) multiplate reader.
[1] Heske CM, Davis MI, Baumgart JT, Wilson K, Gormally MV, Chen L, Zhang X, Ceribelli M, Duveau DY, Guha R, Ferrer M, Arnaldez FI, Ji J, Tran HL, Zhang Y, Mendoza A, Helman LJ, Thomas CJ. Matrix Screen Identifies Synergistic Combination of PARP Inhibitors and Nicotinamide Phosphoribosyltransferase (NAMPT) Inhibitors in Ewing Sarcoma. Clin Cancer Res. 2017 Dec 1;23(23):7301-7311. doi: 10.1158/1078-0432.CCR-17-1121. Epub 2017 Sep 12. PMID: 28899971; PMCID: PMC6636827.
(In general: In ATP-based viability assays light output follows the ATP content of the culture.)
For `CC(C)OC(=O)C(C)(C)Oc1ccc(C(=O)c2ccc(Cl)cc2)cc1`, the “viability, % of DMSO” value is 119%.

With `COc1ccc2c3c1OC1C[C@@H](O)C=C[C@@]31CCN(C)C2` (stereo not given in full), the “viability, % of DMSO” value is 105%.

For `N#Cc1ccc(NC(=O)Nc2ccccc2Br)c2n[nH]nc12`, the Potency is 14.8 µM (active).

For `O=c1cc(CN2CCOCC2)occ1OCCCCCSc1ccnc2cc(C(F)(F)F)ccc12`, the Potency was 18.7 µM (active).

With `Cc1ccc(Nc2cc(-c3cccc(N4C(=O)c5ccccc5C4=O)c3)ncn2)cc1NS(C)(=O)=O`, the Potency is 18.7 µM (active).

Consider `CC(C)(C(=O)NCC(F)(F)C(F)(F)F)C(=O)N[C@@H]1C(=O)Nc2ccccc2-c2ccccc21`, for which the Potency was 18.7 µM (active).

`COc1ncc(-c2ccc3nccc(-c4ccnnc4)c3c2)cc1NS(=O)(=O)c1ccc(F)cc1F`: the Potency is 0.0469 µM (active).

As for `C=C1C(=O)[C@@]23C(CC[C@@H]1[C@H]2O)[C@@]12CO[C@]3(O)[C@@H](O)[C@@H]1C(C)(C)CC[C@@H]2O` (stereo not given in full), the Potency was 1.48 µM (active).

For the molecule `CC1CCC(C(=O)N(c2cc(C#CC(C)(C)C)sc2C(=O)O)C2CCC(O)CC2)CC1` (stereo not given), the “viability, % of DMSO” value was 110%.

Turning to `CC1(C)S[C@H]2[C@H](NC(=O)[C@@H](N)c3ccc(O)cc3)C(=O)N2[C@@H]1C(=O)O`, the Potency is 2.35 µM (active).

Take `Nc1ncnc2c1ncn2[C@@H]1O[C@H](CO)C[C@@H]1O`: the “viability, % of DMSO” value is 99.6%.

Consider `O=C1C(Cl)=C(NCCN2CCOCC2)C(=O)c2ncccc21`, for which the Potency was 2.96 µM (active).

Regarding `CC=CC(=O)N(CC)c1ccccc1C`, the “viability, % of DMSO” value was 97.2%.

In the case of `NS(=O)(=O)c1ccc(NC2=CC(=O)c3ccccc3C2=O)cc1`, the Potency was 0.59 µM (active).

Take `Cc1cccc(Nc2nc(-c3ccncc3)cs2)c1`: the Potency was 11.8 µM (active).

For `CC(C)C(=O)Oc1ccc(CO)cc1[C@H](CCN(C(C)C)C(C)C)c1ccccc1`, the “viability, % of DMSO” value is 66.3%.

Take `Cc1cnc(C(=O)O)c[n+]1[O-]`: the “viability, % of DMSO” value is 92%.

With `CCN(CC)CCOc1ccc(C(=C(Cl)c2ccccc2)c2ccccc2)cc1`, the Potency is 18.7 µM (active).

For `Cc1ccc([C@@H]2O[C@H](CO)[C@@H](O)[C@H](O)[C@@H]2O)cc1Cc1ccc(-c2ccc(F)cc2)s1`, the Potency was 18.7 µM (active).

With `NC1=N[C@@]2(c3cc(NC(=O)c4ccc(F)cn4)ccc3F)COC[C@@H]2CS1`, the Potency is 2.64 µM (active).

`COCCCCC(=NOCCN)c1ccc(C(F)(F)F)cc1`: the “viability, % of DMSO” value is 101%.

With `CO[C@H]1C=CC=C(C)C(=O)NC2=CC(=O)C(NCCN(C)C)=C(C[C@@H](C)C[C@H](OC)[C@@H](O)[C@@H](C)C=C(C)[C@@H]1OC(N)=O)C2=O`, the Potency was 0.0469 µM (active).

In the case of `CCn1c(C(=O)N(C2CC2)C2CC2)cc2c3c(ncn3C)c(Nc3cc(C)n(C)n3)nc21`, the “viability, % of DMSO” value was 84.9%.

Take `O=C1NC(=O)C(=Cc2ccc3nccnc3c2)S1`: the “viability, % of DMSO” value was 134% [at 23.2 µM].

With `Cc1cc(OCCCc2c(C(=O)O)n(Cc3cccnc3)c3c(-c4c(COc5ccc(N6CCN([S+](C)(=O)[O-])CC6)cc5)nn(C)c4C)cccc23)cc(C)c1Cl`, the “viability, % of DMSO” value was 95.1%.

Take `CC(C)C[C@H](CC(=O)O)C(=O)N[C@@H](Cc1c[nH]c2ccccc12)C(=O)N[C@@H](C)c1ccccc1`: the “viability, % of DMSO” value is 79.7%.

For `O=C1c2ccccc2-[n+]2ccc3c([nH]c4ccccc43)c21`, the Potency is 5.9 µM (active).

Take `CC1(C)Cc2c(sc(NC(=S)NC(=O)c3ccccc3)c2C(=O)O)CO1`: the “viability, % of DMSO” value is 96.9%.

For `C[C@]12CCC3c4ccc(O)cc4CCC3C1CCC2=O` (stereo not given in full), the Potency is 0.833 µM (active).

On to `CC1(C)CCC2=C(O1)c1ccccc1C(=O)C2=O`, for which the Potency is 4.69 µM (active).

For `CC1(C)CCC(CN2CCN(c3ccc(C(=O)NS(=O)(=O)c4ccc(NCC5CCOCC5)c([N+](=O)[O-])c4)c(Oc4cnc5[nH]ccc5c4)c3)CC2)=C(c2ccc(Cl)cc2)C1`, the Potency was 9.35 µM (active).

Consider `CC(=O)Oc1cc2c(s1)CCN(C(C(=O)C1CC1)c1ccccc1F)C2` (stereo not given), for which the Potency is 1.87 µM (active).

As to `O=C(O)c1ccc(-c2c[nH]c3ncc(-c4ccccc4)cc23)cc1C1CCCC1`, the Potency was 2.96 µM (active).

As for `CCOC(=O)O[C@]1(C(=O)OCCl)CC[C@@H]2[C@H]3CCC4=CC(=O)C=C[C@]4(C)[C@@H]3[C@@H](O)C[C@@]21C`, the “viability, % of DMSO” value was 105%.

`COc1cccc2c1CCCC2CCCN1CCN(C2CCCCC2)CC1` (stereo not given): the Potency is 23.5 µM (active).

For `CC(C)(C)c1cc(C(=O)O)c(NC(=O)Nc2ccc3[nH]ncc3c2)s1`, the “viability, % of DMSO” value was 88.4%.

As for `Oc1ccc(C2=Cc3ccc(O)cc3OC2)cc1`, the Potency was 2.64 µM (active).

`Clc1cc(Cl)cc(CNc2ncncc2-c2ccc3c(c2)OCO3)c1`: the Potency was 7.43 µM (active).

Regarding `Cc1c(O)cccc1C(=O)N[C@@H](CSc1ccccc1)[C@H](O)CN1C[C@H]2CCCC[C@@H]2C[C@@H]1C(=O)NC(C)(C)C`, the Potency was 16.6 µM (active).

For the molecule `COCCOC(=O)C1=C(C)NC2=C(C(=O)CC(c3ccccc3OC)C2)C1c1cccc(O)c1` (stereo not given), the Potency was 11.8 µM (active).
